Data on five molecules can be found in PubChem BioAssay AID2283234 (EPA ToxCast).

Records with an inconclusive call do not appear. Calls of active or inactive are those of the source. The calls were made as follows: active = hit-call score of the fitted dose curve at least 0.9, where 1 is the maximum; inconclusive = response in the unintended direction; inactive = score below 0.9.

For orientation: AC50 means the concentration at which the activity in the assay is half-maximal.

This test has as its target human Dual Specificity Styrosine-Phosphorylation-Regulated Kinase 1A (DYRK1a), DYRK1A (gene 1859) (UniProt Q13627). The experiment in a line: NVS_ENZ_hDYRK1a: NovaScreen (NVS) Enzymatic Assay for human Dual Specificity Styrosine-Phosphorylation-Regulated Kinase 1A (DYRK1a). As to the method:
NVS_ENZ_hDYRK1a is a biochemical, single-readout assay that uses extracted gene-proteins in a cell-free assay. Measurements were taken 1 hour after chemical dosing in a 96-well plate.NVS_ENZ_hDYRK1a is one of one assay component(s) measured or calculated from the NVS_ENZ_hDYRK1a assay. It is designed to make measurements of enzyme activity, a form of enzyme reporter, as detected with fluorescence intensity signals by Fluorescence and electrophoretic mobility shift technology.Data from the assay component NVS_ENZ_hDYRK1a was analyzed into 1 assay endpoint. This assay endpoint, NVS_ENZ_hDYRK1a, was analyzed in the positive analysis fitting direction relative to DMSO as the negative control and baseline of activity. Using a type of enzyme reporter, loss-of-signal activity can be used to understand changes in the enzymatic activity as they relate to the gene DYRK1A. Furthermore, this assay endpoint can be referred to as a primary readout, because this assay has produced multiple assay endpoints where this one serves a enzymatic activity function. To generalize the intended target to other relatable targets, this assay endpoint is annotated to the kinase intended target family, where the subfamily is dual-specific kinase.
Binding assays used specific radioligands (tritiated, iodinated) with non-radioactive competitive displacement ligands in agonist or antagonist protocols (as indicated) and various reference compounds and inhibitors to titrate specific binding to receptors and transporters. Most enzyme assays (CYPs, kinases, phosphatases, proteases, HDACs) used recombinant protein and specific substrates (fluorescence mostly, some colorimetric and radioactive) and inhibitors, followed by a biochemical separation of substrate and product. All assays for the biochemical HTS were initially run in duplicate at a single concentration (10 uM for CYP450 assays and 25 uM for all others). […] Each assay was run with positive and negative controls, and concurrent controls on every plate. The follow-up (secondary) screen tested active chemical-pairs in concentration series, as well as a few additional assays not tested in the primary screen, some selected negative inactives, and several cases re-run in the concentration series for confirmatory purposes.
With `N#CSCSc1nc2ccccc2s1`, the result was inactive.

With `S=C([S-])NCCNC(=S)[S-].[Mn+2]`, the half-maximal activity concentration (AC50) was 6.02 µM (active). As to `O=C(O)C1(C(=O)Nc2ccc(Cl)cc2Cl)CC1`, the AC50 was 5.11 µM (active).

As for `S=C(S)NCCNC(=S)S.[Mn+2].[S-]C([S-])=NCCN=C([S-])[S-].[Zn+2]`, the half-maximal activity concentration (AC50) was 1.39 µM (active). On to `CC(C)(C)[C@@H](O)[C@@H](Cc1ccc(Cl)cc1)n1cncn1`, for which the outcome was inactive.
